# Activity calls are given as the source filed them.
# Legend:
# [1] = binders of probe aFSTL3 on microarray, primary screen, stem cell growth factor project, biochemical, small-molecule microarray, fluorescence 635/667 (AID 1064); conditions: higher = more signal;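 further: measures binding of the biotinylated anti-FSTL3 antibody to printed compounds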
# [2] = binders from COS7 lysate, DM2A8 probe, primary screen, torsin A project, cell lysate, small-molecule microarray, fluorescence 635/667 (AID 1065); conditions: higher = more signal, COS7 lysate expressing mutant human TOR1A
# [3] = binders of probe aFGF2 on microarray, primary screen, stem cell growth factor project, biochemical, small-molecule microarray, fluorescence 635/667 (AID 1067); conditions: higher = more signal;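 further: measures binding of biotinylated aFGF2 protein to printed compounds on slides; z-score merges feature fluorescence and signal-to-noise across triplicate slides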
# [4] = binders of probe aFGF10 on microarray, primary screen, stem cell growth factor project, biochemical, small-molecule microarray, fluorescence 635/667 (AID 1071); conditions: higher = more signal;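 further: score merges 667 nm spot intensity and signal to noise from triplicate slides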
# [5] = target: Neurogenic locus notch homolog protein 2 (Homo sapiens) (UniProt Q04721); assay: Notch2 binders on small-molecule microarrays, primary screen, biochemical, small-molecule microarray, 635 nm fluorescence, stem cell growth factors (AID 1073); conditions: Notch2 binding, higher = more signal
# [6] = target: Pro-neuregulin-1, membrane-bound isoform (Homo sapiens) (UniProt Q02297); assay: NRG1 binders on small-molecule microarrays, primary screen, psychiatric disease protein project, biochemical, small-molecule microarray, fluorescence 635/667 (AID 1075); conditions: NRG1 binding, 635 nm fluorescence, higher = more signal;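 further: score combines 667 nm spot fluorescence with signal to noise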
# [7] = tested on: Neuregulin-1 EGF-like domain; assay: binders of neuregulin-1 EGF-like domain, primary screen, biochemical, small-molecule microarray, 635 nm fluorescence (AID 1081); conditions: small-molecule microarray binding, higher = more signal;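 further: binding of the protein to compounds printed on small-molecule microarray slides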
# [8] = FRG1 promoter luciferase signal modulators, primary screen, FRG1 inhibition for FSHD, cell-based, C2C12 myotubes, firefly/Renilla luciferase, luminescence (AID 1084); conditions: higher = more signal, called active from +8 up or from −8 down
# [9] = binders of probe aFST on microarray, primary screen, stem cell growth factor project, biochemical, small-molecule microarray, fluorescence 635/667 (AID 1086); conditions: higher = more signal;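 further: score merges 667 nm fluorescence with signal-to-noise of each printed compound spot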
# [10] = binders of probe aHhip on microarray, primary screen, stem cell growth factor project, biochemical, small-molecule microarray, fluorescence 635/667 (AID 1087); conditions: higher = more signal;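 further: score merges spot fluorescence at 667nm with spot signal to noise ratio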
# Sequence of Pro-neuregulin-1, membrane-bound isoform (Homo sapiens) (Q02297 whole entry, looked up, the tested form may be a part, canonical isoform): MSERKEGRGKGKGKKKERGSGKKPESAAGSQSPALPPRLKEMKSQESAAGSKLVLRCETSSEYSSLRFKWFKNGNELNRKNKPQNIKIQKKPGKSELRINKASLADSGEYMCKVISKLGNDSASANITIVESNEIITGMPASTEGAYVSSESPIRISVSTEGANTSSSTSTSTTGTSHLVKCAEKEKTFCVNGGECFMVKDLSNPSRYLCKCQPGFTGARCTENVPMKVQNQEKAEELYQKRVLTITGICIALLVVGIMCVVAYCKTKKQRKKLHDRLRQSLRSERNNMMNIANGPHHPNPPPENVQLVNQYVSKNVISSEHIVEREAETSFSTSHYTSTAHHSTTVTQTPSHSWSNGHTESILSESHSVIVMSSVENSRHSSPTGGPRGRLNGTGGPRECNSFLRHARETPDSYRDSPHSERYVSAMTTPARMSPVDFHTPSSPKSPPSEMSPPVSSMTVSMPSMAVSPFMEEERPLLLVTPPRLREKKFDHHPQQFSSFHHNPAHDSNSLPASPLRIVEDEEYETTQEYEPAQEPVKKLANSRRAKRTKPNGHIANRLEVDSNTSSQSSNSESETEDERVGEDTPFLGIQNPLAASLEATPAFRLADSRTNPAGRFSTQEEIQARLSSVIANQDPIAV
# Sequence of Neurogenic locus notch homolog protein 2 (Homo sapiens) (Q04721 whole entry, looked up, canonical isoform): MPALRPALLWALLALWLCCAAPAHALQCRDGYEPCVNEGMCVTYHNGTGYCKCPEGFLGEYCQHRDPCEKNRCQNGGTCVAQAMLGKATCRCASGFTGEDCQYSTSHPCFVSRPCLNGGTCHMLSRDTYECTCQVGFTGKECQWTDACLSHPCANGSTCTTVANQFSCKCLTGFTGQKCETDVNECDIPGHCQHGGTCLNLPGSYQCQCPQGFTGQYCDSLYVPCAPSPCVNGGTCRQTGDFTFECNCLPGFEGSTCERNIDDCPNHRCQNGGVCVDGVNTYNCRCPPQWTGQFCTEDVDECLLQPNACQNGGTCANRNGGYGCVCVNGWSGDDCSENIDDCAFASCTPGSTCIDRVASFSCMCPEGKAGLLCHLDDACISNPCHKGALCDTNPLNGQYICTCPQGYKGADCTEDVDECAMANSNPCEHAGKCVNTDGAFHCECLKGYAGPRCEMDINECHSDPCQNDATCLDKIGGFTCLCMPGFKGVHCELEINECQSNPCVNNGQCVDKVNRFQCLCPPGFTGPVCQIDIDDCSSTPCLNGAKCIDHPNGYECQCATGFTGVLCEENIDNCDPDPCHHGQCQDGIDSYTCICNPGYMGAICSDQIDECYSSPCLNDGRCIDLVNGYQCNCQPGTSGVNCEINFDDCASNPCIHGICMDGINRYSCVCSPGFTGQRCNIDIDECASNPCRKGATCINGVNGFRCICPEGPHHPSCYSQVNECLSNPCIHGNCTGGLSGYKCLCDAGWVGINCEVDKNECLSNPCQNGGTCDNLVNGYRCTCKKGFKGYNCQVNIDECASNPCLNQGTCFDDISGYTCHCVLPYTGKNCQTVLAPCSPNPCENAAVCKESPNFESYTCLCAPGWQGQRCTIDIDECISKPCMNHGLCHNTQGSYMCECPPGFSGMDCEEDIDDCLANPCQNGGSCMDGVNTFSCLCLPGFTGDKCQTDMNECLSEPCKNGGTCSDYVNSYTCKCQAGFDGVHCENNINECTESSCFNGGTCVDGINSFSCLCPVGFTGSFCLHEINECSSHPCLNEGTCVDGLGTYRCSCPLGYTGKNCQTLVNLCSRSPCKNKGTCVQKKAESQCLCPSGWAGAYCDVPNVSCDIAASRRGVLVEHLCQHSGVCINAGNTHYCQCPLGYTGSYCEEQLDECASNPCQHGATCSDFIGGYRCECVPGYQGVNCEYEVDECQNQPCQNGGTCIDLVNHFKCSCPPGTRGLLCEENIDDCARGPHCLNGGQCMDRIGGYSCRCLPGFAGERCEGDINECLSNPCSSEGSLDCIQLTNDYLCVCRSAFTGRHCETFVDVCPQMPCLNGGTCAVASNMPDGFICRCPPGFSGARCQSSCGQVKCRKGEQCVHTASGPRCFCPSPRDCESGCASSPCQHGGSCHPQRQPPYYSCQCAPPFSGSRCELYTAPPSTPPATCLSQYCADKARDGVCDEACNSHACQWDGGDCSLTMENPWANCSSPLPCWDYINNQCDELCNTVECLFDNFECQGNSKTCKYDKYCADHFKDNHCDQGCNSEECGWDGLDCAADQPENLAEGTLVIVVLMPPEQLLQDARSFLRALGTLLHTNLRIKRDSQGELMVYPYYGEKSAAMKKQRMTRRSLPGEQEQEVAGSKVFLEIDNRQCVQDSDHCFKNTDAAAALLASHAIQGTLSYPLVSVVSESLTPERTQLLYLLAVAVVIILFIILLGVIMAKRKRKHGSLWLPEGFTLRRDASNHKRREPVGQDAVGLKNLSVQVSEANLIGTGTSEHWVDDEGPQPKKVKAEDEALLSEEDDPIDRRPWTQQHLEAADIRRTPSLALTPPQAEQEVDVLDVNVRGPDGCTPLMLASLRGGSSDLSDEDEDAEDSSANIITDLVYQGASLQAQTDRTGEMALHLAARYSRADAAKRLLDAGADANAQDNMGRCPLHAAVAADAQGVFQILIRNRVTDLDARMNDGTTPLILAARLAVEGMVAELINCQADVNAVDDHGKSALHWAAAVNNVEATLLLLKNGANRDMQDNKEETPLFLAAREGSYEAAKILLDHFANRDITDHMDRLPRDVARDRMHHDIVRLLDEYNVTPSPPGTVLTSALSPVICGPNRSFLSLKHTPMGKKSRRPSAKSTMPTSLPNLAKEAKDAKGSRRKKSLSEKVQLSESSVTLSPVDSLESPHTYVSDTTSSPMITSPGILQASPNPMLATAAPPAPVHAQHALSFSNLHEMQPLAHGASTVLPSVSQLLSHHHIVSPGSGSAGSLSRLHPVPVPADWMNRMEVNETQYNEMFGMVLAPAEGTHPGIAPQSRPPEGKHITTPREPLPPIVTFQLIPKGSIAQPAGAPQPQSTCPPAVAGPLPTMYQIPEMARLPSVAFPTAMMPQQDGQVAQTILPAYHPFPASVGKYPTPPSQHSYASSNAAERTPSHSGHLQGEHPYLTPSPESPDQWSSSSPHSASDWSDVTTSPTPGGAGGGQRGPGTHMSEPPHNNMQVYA
SMILES,composite z-score [1],composite z-score [2],composite z-score [3],composite z-score [4],composite z-score [5],composite z-score [6],composite z-score [7],z-score [8],composite z-score [9],composite z-score [10]
CC(C)(C)N1C(=O)[C@H]2[C@H]3[C@H](O)[C@H](O)CC(=NO[C@@H]4O[C@H](CO)[C@@H](O)[C@H](O)[C@H]4O)[C@H]3CC[C@H]2C1=O,-0.477,0.128,-0.17,0.569,0.45,0.947,0.389,0.599 (inactive),0.263,-0.0994
CC(CCN1CCCCc2nc(C)c(C)cc21)=NO[C@@H](C)c1cn([C@H](CO)Cc2ccccc2)nn1,1.22,1.06,-0.177,0.171,0.174,0.605,0.695,1.19 (inactive),0.163,0.347
CCOC(=O)[C@H](CC(C)C)NC(=O)CCC1CC(OC(=O)NCCc2ccc(F)cc2)CC2(CCCC(COC(=O)NCC(c3ccccc3)c3ccccc3)O2)O1 (stereo not given in full),-0.65,0.149,-0.136,0.433,0.787,0.221,1.12,2.36 (inactive),0.0026,-0.236
CCOC(=O)[C@H](CC(C)C)NC(=O)CCC1CC(OC(=O)NCc2cccc3ccccc23)CC2(CCCC(COC(=O)NCCCN3CCCC3=O)O2)O1 (stereo not given in full),-0.494,0.129,-0.131,0.208,0.755,0.466,0.953,1.74 (inactive),0.253,-0.212
COC(=O)[C@@H]1CC[C@H](C)[C@@H](c2ccc(C)cc2)N1C(=O)c1ccc(C=NOCC[C@@H]2C=C[C@H](OC(C)=O)[C@@H](COC(C)=O)O2)cc1,-0.381,0.333,-0.11,0.332,0.7,0.102,0.61,0.579 (inactive),0.0627,0.0505
COC(=O)CC=C[C@@H](C)[C@@H](C=NOC[C@H]1O[C@H](c2ccccc2)C=C[C@@H]1Oc1ccc(OC)cc1)OC,-0.309,-0.0766,-0.14,0.304,-0.639,-0.549,-0.282,0.532 (inactive),-0.251,0.0373
O=C1OCCC=C1C(O)CCc1ccccc1 (stereo not given),-0.209,0.652,-0.0885,0.37,0.327,-0.192,0.375,0.667 (inactive),0.285,-0.0645
CCCNC(=O)OC[C@H]1O[C@H](c2ccccc2)C=C[C@@H]1Oc1ccc(OC)cc1,-0.428,0.273,0.0299,0.594,0.344,-0.327,-0.0407,-0.0983 (inactive),-0.246,-0.0994
CCN1C(=O)[C@@H]2[C@H]3C(=CC[C@@H]2C1=O)C1(OCCCO1)[C@H]1O[C@H]1[C@H]3O,-0.418,0.771,-0.076,1.04,1.17,0.692,1.19,7.42 (inactive),0.404,-0.236
CCOC(=O)NN=C1C[C@@H](O)[C@@H](O)[C@@H]2[C@@H]3C(=O)N(C(C)(C)C)C(=O)[C@@H]3CC[C@H]12,-0.306,0.367,-0.163,0.255,0.444,-0.135,0.603,-0.848 (inactive),0.497,0.0401
CCC(=O)[C@@]1(O)C(=O)N2C(=C3C(=O)OCC[C@@H]31)N(Cc1ccccc1)C(C)=C(C(=O)OC)[C@H]2c1ccccc1,-0.268,0.364,-0.167,0.342,0.355,-0.13,0.0811,0.105 (inactive),0.179,0.176
COc1cccc([C@H]2Oc3ccc(OC)cc3C(=NO[C@@H]3O[C@H](COC(C)=O)[C@@H](OC(C)=O)[C@H](OC(C)=O)[C@H]3OC(C)=O)[C@@H]2O)c1,-0.533,0.974,-0.116,0.326,0.842,-0.62,-0.782,1.59 (inactive),0.198,0.0972
CCOC(=O)[C@H](CC(C)C)NC(=O)CCC1CC(OC(=O)NCc2ccc3c(c2)OCO3)CC2(CCCC(COC(=O)NCCCN3CCCC3=O)O2)O1 (stereo not given in full),-0.303,0.322,-0.087,0.706,0.99,0.817,0.984,0.584 (inactive),0.465,-0.0645
COC(=O)CC=C[C@@H](C)[C@H](OCc1cccc(-c2ccccc2)c1)C1CCCCC1,-0.131,0.0473,-0.174,-0.208,0.813,0.654,0.359,1.38 (inactive),-0.48,0.189

# From PubChem BioAssay
